Compounds without any hit were thinned out: in the full panel of roughly 83,000, 20% have a hit.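 Activity criterion: percent growth below 10, measured after cells in 96-well plates were exposed to a single compound concentration for 48 hours.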 Unmarked numbers belong to inactive results. The source made the active and inactive calls.

Our source for the growth values is PubChem BioAssay (NCI).

Among the test systems are HT29 colon; SNB-75 CNS; SNB-19 CNS; U251 CNS; SK-MEL-5 melanoma; UACC-62 melanoma; LOX IMVI melanoma; SK-MEL-28 melanoma; EKVX NSCLC; SN12C renal; UO-31 renal; TK-10 renal; ACHN renal; CAKI-1 renal; A498 renal; MOLT-4 leukemia; SR leukemia; SK-MEL-2 melanoma; CCRF-CEM leukemia.
Test in all cases: NCI-60 one-dose screen, 48 h (100 = growth as untreated, 0 = no growth, -100 = all killed)
Details in all cases: 10 µM unless noted

For `CCOC(=O)C1=C(C)N2C(=NC3=C(CCC/C3=C\c3ccc(Cl)cc3)C2c2ccc(Cl)cc2)S1` (centres undefined), the growth in the experiment with HT29 colon is -54.3% (active); in the experiment on SNB-75 CNS it was 64.2%; with SNB-19 CNS, 55.4%; in the experiment with U251 CNS it was -100% (active); with SK-MEL-5 melanoma, 40.8%; in the experiment with UACC-62 melanoma it was 54.7%. Also, the growth was -100% (active) in the experiment with LOX IMVI melanoma; 48.8% in the experiment with SK-MEL-28 melanoma; 64.6% in the experiment on EKVX NSCLC; 58.1% in the experiment on SN12C renal; 53.9% with UO-31 renal; 58.2% in the experiment on TK-10 renal. Besides, the growth in the experiment with ACHN renal is 16.6%; in the experiment on CAKI-1 renal it was 62.3%; with A498 renal it was 3.17% (active); in the experiment on MOLT-4 leukemia, -3.87% (active); with SR leukemia, -8.47% (active).

In the case of `Nc1ncc(-c2cnn(C3CCNCC3)c2)cc1-c1nc2cc(Cl)ccc2o1`, the growth in the experiment on HT29 colon was -100% (active); in the experiment with SNB-75 CNS, -97.9% (active); in the experiment with SNB-19 CNS, -91.1% (active); in the experiment on U251 CNS it was -100% (active); in the experiment with UACC-62 melanoma it was -100% (active); with LOX IMVI melanoma, -96.9% (active). The growth is -100% (active) in the experiment with SK-MEL-28 melanoma; -90.8% (active) in the experiment on SK-MEL-2 melanoma; -27.6% (active) with EKVX NSCLC; -100% (active) with SN12C renal; -100% (active) in the experiment with UO-31 renal; -94.1% (active) in the experiment on TK-10 renal. Also, the growth in the experiment on ACHN renal is -96.8% (active); in the experiment on CAKI-1 renal, -76.9% (active); with A498 renal, -99.9% (active); in the experiment on CCRF-CEM leukemia it was -100% (active); in the experiment on MOLT-4 leukemia it was -91.8% (active).

`COc1cc(C(=O)/C=C/c2cccnc2Nc2ccccc2)cc(OC)c1OC`: the growth is -70.2% (active) in the experiment with HT29 colon; -16% (active) in the experiment with SNB-75 CNS; -72.5% (active) in the experiment with SNB-19 CNS; -94.8% (active) with U251 CNS; -99.4% (active) with SK-MEL-5 melanoma; -84.2% (active) with UACC-62 melanoma. Besides, the growth is -49.9% (active) in the experiment with LOX IMVI melanoma; -97.5% (active) in the experiment on SK-MEL-28 melanoma; -5.31% (active) in the experiment with EKVX NSCLC; -92.6% (active) in the experiment with SN12C renal; -99.5% (active) with UO-31 renal; -13% (active) in the experiment with TK-10 renal. The growth was -99.2% (active) in the experiment with ACHN renal, -22.6% (active) in the experiment with CAKI-1 renal, -1.45% (active) with MOLT-4 leukemia and 1.47% (active) with SR leukemia.

Turning to `O=C(Nc1cccc(C(F)(F)F)c1)Nc1ccc(OCc2nnc(-c3ccc(Cl)cc3)o2)c(F)c1`, the growth in the experiment with HT29 colon was 60.2%; with SNB-75 CNS, 39.4%; in the experiment on SNB-19 CNS it was 69.9%; in the experiment on U251 CNS, 52.7%; in the experiment with SK-MEL-5 melanoma it was 77.5%; in the experiment on UACC-62 melanoma, 68.8%. In addition, the growth is 63.5% in the experiment on LOX IMVI melanoma; 73.5% in the experiment with SK-MEL-28 melanoma; 78.7% with SK-MEL-2 melanoma; 77.3% with SN12C renal; 73.9% with UO-31 renal; 81.3% with TK-10 renal. The growth with ACHN renal is 51.2%; with CAKI-1 renal, 80.1%; with A498 renal it was 79%; in the experiment on MOLT-4 leukemia, 66.7%; with SR leukemia, 66.3%.

Regarding `COc1cc(C2NC(c3ccc(Cl)cc3)C(C)/C(=N/NC(N)=S)C2C)cc(OC)c1OC` (centres undefined), the growth was 64.7% in the experiment on HT29 colon; 81% with SNB-75 CNS; 78.2% in the experiment on SNB-19 CNS; 73.4% with U251 CNS; 79.4% in the experiment on SK-MEL-5 melanoma; 94% in the experiment on UACC-62 melanoma. Also, the growth in the experiment with SK-MEL-28 melanoma is 108%; in the experiment with SK-MEL-2 melanoma it was 83.6%; in the experiment with EKVX NSCLC, 107%; with SN12C renal, 94.7%; in the experiment on UO-31 renal, 76.7%; in the experiment on TK-10 renal it was 103%. Also, the growth in the experiment on ACHN renal was 93.2%; with CAKI-1 renal, 51.1%; with A498 renal, 129%; in the experiment on CCRF-CEM leukemia it was 89.8%; in the experiment with MOLT-4 leukemia, 70.7%; with SR leukemia, 98.6%.

On to `CCCCN(CCCC)CCCOC(=O)c1ccc(N)cc1`, for which the growth with HT29 colon is 31.4%; in the experiment on SNB-75 CNS, 39.1%; in the experiment with SNB-19 CNS, 88.7%; in the experiment with U251 CNS it was 58.5%; in the experiment with UACC-62 melanoma, 92.3%; in the experiment with LOX IMVI melanoma it was 64.2%. In addition, the growth in the experiment with SK-MEL-28 melanoma was 57.5%; with SK-MEL-2 melanoma, 85.1%; in the experiment on EKVX NSCLC it was 94.3%; in the experiment with SN12C renal, 82%; in the experiment with UO-31 renal, 81.2%; in the experiment with TK-10 renal, 103%. The growth with ACHN renal was 91.9%; in the experiment with CAKI-1 renal it was 90.5%; in the experiment on A498 renal, 104%; in the experiment on CCRF-CEM leukemia, 96.8%; with MOLT-4 leukemia it was 93.2%.

With `COc1cc(/C=C/C(=O)c2c(-c3ccc(Cl)cc3)nc3sc(C)nn23)cc(OC)c1OC`, the growth in the experiment with HT29 colon is 86.6%; with SNB-75 CNS, 77.3%; with SNB-19 CNS, 90.8%; in the experiment with U251 CNS, 76.4%; with SK-MEL-5 melanoma, 20.9%; in the experiment on LOX IMVI melanoma, 61.6%. For the same compound, the growth in the experiment on SK-MEL-28 melanoma is 94%; with SK-MEL-2 melanoma, 44%; with SN12C renal, 78.3%; in the experiment with UO-31 renal, 51.2%; with ACHN renal, 73.8%; in the experiment on CAKI-1 renal, 93.7%. For the same compound, the growth in the experiment on A498 renal is 85.5%; in the experiment on CCRF-CEM leukemia, 32.5%; with MOLT-4 leukemia, 48.3%; with SR leukemia, 26.1%.

With `COc1ccc(-c2cn(-c3ccccc3)c(-c3ccccc3)n2)cc1OC`, the growth in the experiment with HT29 colon was 19.4%; in the experiment with SNB-75 CNS it was 95.9%; in the experiment with SNB-19 CNS, 117%; in the experiment with U251 CNS, 29.2%; with SK-MEL-5 melanoma, 74.5%; with UACC-62 melanoma it was 62.4%. Moreover, the growth is 14.5% in the experiment on LOX IMVI melanoma; 102% with SK-MEL-28 melanoma; 84.9% with EKVX NSCLC; 71.9% in the experiment with SN12C renal; 52.1% in the experiment on UO-31 renal; 99.4% in the experiment with TK-10 renal. The growth with ACHN renal is 64.4%; with CAKI-1 renal, 79.3%; in the experiment on A498 renal it was 104%; in the experiment with CCRF-CEM leukemia, -66.6% (active); in the experiment with MOLT-4 leukemia, 77%; in the experiment on SR leukemia it was 11.3%.

With `CCC1=C(c2ccc(OC)cc2)C(C)Oc2cc(OC(C)=O)ccc21` (centres undefined), the growth in the experiment on HT29 colon was 102%; with SNB-75 CNS it was 71.9%; with SNB-19 CNS, 88.6%; in the experiment with U251 CNS it was -0.227% (active); in the experiment on UACC-62 melanoma, 74%; with LOX IMVI melanoma, 90.6%. Further, the growth in the experiment on SK-MEL-28 melanoma is 93.7%; in the experiment with SK-MEL-2 melanoma it was 89.7%; in the experiment on EKVX NSCLC, 75%; with SN12C renal, 90.4%; in the experiment on UO-31 renal, 88.6%; in the experiment on TK-10 renal, 98.6%. Further, the growth in the experiment with ACHN renal was 88%; in the experiment on CAKI-1 renal, 74.9%; in the experiment with A498 renal, 90.7%; in the experiment with CCRF-CEM leukemia, 63.5%; with MOLT-4 leukemia, 76.7%; in the experiment on SR leukemia, 53%.
